Rows were chosen to be rich in hits. Some 4.8% of all compounds tested hit in one or more screens of this group.
DAX1 inh-1 – DAX1 (NR0B1) inhibition, primary screen. 370,000 tested, 1.1% active. HEK293T StAR-luciferase reporter, SF-1/DAX-1 repression relief. inhibition, % at 6.8 µM. AID 652010;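 active = inhibition above the mean over all tested compounds plus 3 SD, cut at about 3.6% in these data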;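 note: higher inhibition means more luminescence from relief of DAX-1 repression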
DAX1 inh-2 – inhibitors of human orphan nuclear receptor DAX1 (NR0B1). P51843. HEK293 Gal4-DAX1 luciferase reporter, luminescence. inhibition, % at 6.75 µM. 340,000 tested, 0.99% active. AID 504766;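 active = inhibition above the mean over all tested compounds plus 3 SD, cut at about 4.2% in these data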;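 note: inhibition shows as a rise in luminescence from relieved DAX1 repression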
hcDAF12 agonist – activates DAF-12 receptor from parasite H. contortus. 370,000 tested, 1.4% active. activation, % at 6.8 µM. HEK293 hcDAF-12 lit1-tk-luc reporter, luminescence; 0% DMSO, 100% Δ7-dafachronic acid. AID 652067;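 active = activation above the mean of all tested compounds plus 3 SD, cut at about 5.5% in these data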
ssDAF12 agonist – activates DAF-12 receptor from parasite S. stercoralis; HEK293 ssDAF-12/GRIP1 lit1-tk-luc reporter, luminescence; % of 3 µM dafachronic acid response; 370,000 tested, 1% active; activation, % at 6.8 µM;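 active = activation above the mean over all tested compounds plus 3 SD, cut at about 0.9% in these data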
Rev-erbA mod – Rev-erb alpha (human) modulation. activity, % at 10 µM. P20393. AID 1259318. 370,000 tested, 0.79% active. Rev-erbα–FITC-DNA binding, fluorescence polarization, 90 min;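 active = activity above about 14%, limit read from the data; passing the limit was not always enough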
Target sequence (P20393 whole entry, looked up): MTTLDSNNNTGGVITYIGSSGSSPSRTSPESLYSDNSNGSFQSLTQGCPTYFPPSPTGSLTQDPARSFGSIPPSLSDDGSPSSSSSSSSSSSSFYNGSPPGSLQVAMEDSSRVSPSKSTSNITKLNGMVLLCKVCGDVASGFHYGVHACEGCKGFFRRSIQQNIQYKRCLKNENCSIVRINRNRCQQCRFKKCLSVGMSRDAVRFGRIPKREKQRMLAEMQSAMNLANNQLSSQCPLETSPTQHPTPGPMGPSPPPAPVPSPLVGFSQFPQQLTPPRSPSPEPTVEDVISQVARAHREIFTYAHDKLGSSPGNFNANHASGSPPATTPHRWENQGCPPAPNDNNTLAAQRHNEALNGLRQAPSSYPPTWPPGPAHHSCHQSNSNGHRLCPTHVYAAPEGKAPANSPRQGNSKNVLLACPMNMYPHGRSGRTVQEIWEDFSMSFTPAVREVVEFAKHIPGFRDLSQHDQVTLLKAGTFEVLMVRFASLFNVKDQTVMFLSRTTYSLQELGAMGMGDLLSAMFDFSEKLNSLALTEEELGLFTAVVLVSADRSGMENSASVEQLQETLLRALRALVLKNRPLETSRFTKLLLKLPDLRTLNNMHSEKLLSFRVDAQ
hgDAF-12 ag – agonists of H. glycines DAF-12 nuclear receptor. HEK293 GAL4-hgDAF12 UAS-luciferase reporter, agonist luminescence; normalized to butyrate control. activation, % at 6.8 µM. 370,000 tested, 1.8% active. AID 687014;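 active = activation above a cutoff set at the mean of all screened compounds plus 3 SD, cut at about 10% in these data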
Of the large screens only hits and unclear results are named; the others gave an inactive call.

CCN(CC)S(=O)(=O)c1ccc(NC(=O)COC(=O)c2ccc(-n3nc(C)cc3C)cc2)cc1	none
COC(=O)c1c(-c2ccc(OC)cc2)sc2ccc(OC)cc12	ssDAF12 agonist 1.6
COC(=O)[C@@]12CCCCC3=C1N(CCC3)C(=O)[C@H]2CC(=O)NCc1ccc(OC)c(OC)c1	none (no result: DAX1 inh-2)
Nc1nc(SCn2nnc3ccccc3c2=O)n[nH]1	DAX1 inh-2 6.8
CC(C)C1C(=O)N(Cc2cn(CC3CCCCC3)nn2)CCS(=O)(=O)N1Cc1ccc(-c2ccc(Cl)nc2)cc1 (stereo unspecified)	DAX1 inh-1 4.4
COc1cccc(-c2sc3ccc(OC)cc3c2-c2cnc(N3CCOCC3)nc2)c1	hgDAF-12 ag 10.9 (no result: DAX1 inh-2)
CN(C(=O)CO)c1c(I)c(C(=O)NCC(O)CO)c(I)c(C(=O)NCC(O)CO)c1I (stereo unspecified)	none (no result: DAX1 inh-1, DAX1 inh-2, hcDAF12 agonist, ssDAF12 agonist, hgDAF-12 ag)
O=C(COCc1ccccc1)N1CC[C@H]2[C@H](CCCN2Cc2ccc(F)cc2)C1	none (no result: DAX1 inh-2)
O=C(NC(Cc1c[nH]c2ccccc12)C(=O)O)c1ccco1 (stereo unspecified)	none
CCCNC(=O)c1cc(S(=O)(=O)N2CCCCC2)ccc1N1CCOCC1	none
CNNC(=O)C(=O)NNS(=O)(=O)c1ccccc1	DAX1 inh-2 5.8
CCN1CCN(Cc2ccc(NC(=O)c3cccc(-c4ccc5nc(NC(=O)C6CC6)sc5n4)c3)cc2C(F)(F)F)CC1	none (no result: DAX1 inh-2)
COc1ccccc1CCn1cnc(-c2ccc(F)cc2F)c1CC(C)C	none (no result: DAX1 inh-2)
COc1ccc2oc(=N)c(C(=O)Nc3ccccc3)cc2c1	none
COc1ccc(C(=O)N/C(=C\c2ccco2)C(=O)OCc2ccco2)cc1	DAX1 inh-2 5.5
Cc1cccc(N=c2oc3cc(O)ccc3cc2C(N)=O)c1	hgDAF-12 ag 12
O=C(Nc1ccccc1)c1cccc(N2CCCC2=O)c1	hgDAF-12 ag 12
Oc1ccccc1C=NN1CCN(Cc2ccccc2)CC1	none (no result: DAX1 inh-2)
COc1ccc(NCC(=O)Nc2cc(S(=O)(=O)N3CCOCC3)ccc2N2CCOCC2)c(OC)c1	DAX1 inh-2 7.1
CCOc1ccccc1NC(=O)c1cc2c(C)nn(-c3ccccc3)c2s1	none (no result: DAX1 inh-2)
C[C@@H]1CN([C@@H](C)CO)C(=O)c2cc(N(C)C)ccc2O[C@@H]1CN(C)Cc1ccncc1	ssDAF12 agonist 1.3
C[C@H]1[C@H](NC(=O)c2cccc(Cl)c2)CC[C@@]23CCCN2C(=O)CCC[C@@H]13	none (no result: DAX1 inh-1, DAX1 inh-2)
COc1ccc(-n2c(CSc3ccc(Cl)cc3)n[nH]c2=S)cc1	none (no result: DAX1 inh-2)
O=C(Nn1c(-c2ccc(Br)cc2)nc2ccccc2c1=O)c1ccncc1	hgDAF-12 ag 12.7
COC(=O)C1=C(C)NC2=C(C(=O)CCC2)C1c1coc2ccccc2c1=O (stereo unspecified)	none
O=C(CCCc1cccs1)Nc1nc2c(s1)CCCC2	ssDAF12 agonist 1.0
CC(Sc1nnc(Nc2ccccc2)s1)C(=O)Nc1nc(-c2ccccc2)cs1 (stereo unspecified)	DAX1 inh-2 5.0
CCC[C@H](/C=C/C(=O)OC(C)(C)C)Sc1ccc(N)cc1	none (no result: DAX1 inh-2)
CSc1ccccc1NC(=O)c1cc(-c2ccc3c(c2)OCO3)on1	none
Cc1c(C)c2ccc(OCC(=O)Nc3nccs3)cc2oc1=O	hgDAF-12 ag 11.3
CC1CCCN(c2cccc3c2S(=O)(=O)N(Cc2cccc(F)c2)[C@@H](C)[C@H](c2ccccc2)O3)C1 (stereo partly specified)	none (no result: DAX1 inh-2)
COC(=O)CCC(=O)CN	DAX1 inh-2 4.7
Cc1ccccc1N1CCN(C(=O)COc2cc(=O)n(C)c3ccccc23)CC1	none (no result: DAX1 inh-2)
Cc1ccc2cc(COC(=O)c3cccc([N+](=O)[O-])c3)c(=O)[nH]c2c1	DAX1 inh-2 4.5
C#CCNC(=O)C[C@@H]1C[C@]2(C(=O)OCC)CCC3=C2N(CCC3)C1=O	none (no result: DAX1 inh-2)
COc1ccc(C(C)(O)c2nc(-c3ccccc3OC)cs2)cc1 (stereo unspecified)	none (no result: DAX1 inh-2)
CC(=O)NNC(=O)c1csc(-c2csc(C)n2)n1	DAX1 inh-2 7.3
CCCCn1c(CN2CCOCC2)nc2c1c(=O)n(C)c(=O)n2C	hgDAF-12 ag 11
Cc1ccc(C(=O)Oc2ccc(/C=C3\C(=N)N4N=C(N5CCOCC5)SC4=NC3=O)cc2)cc1	hgDAF-12 ag 12
O=C(c1ccco1)N1CCN(C2CN(C3CCCC3)S(=O)(=O)C2)CC1 (stereo unspecified)	none (no result: DAX1 inh-2)
COc1ccc(C(=O)N2CCC[C@@H]2C(=O)N2CCC[C@@H]2C(=O)NCc2ccccc2)cc1F	none (no result: DAX1 inh-2)
O=C1c2ccccc2C(Nc2ccc(Cl)cn2)N1c1ccccn1 (stereo unspecified)	none
COc1ccc(CC(=O)Nc2ccc(C)cc2S(=O)(=O)N2CCOCC2)cc1OC	none (no result: DAX1 inh-2)
CCOc1cc(C(=O)N(C)CC(=O)Nc2cccc(F)c2)ccc1OCC(=O)N1CCCCC1	ssDAF12 agonist 1.3
O=C(c1cccc(COc2ccc(Cl)cc2Cl)c1)N1CCN(c2ccccn2)CC1	hgDAF-12 ag 11
CC1(C)CC(=O)C=C(Nc2ccccc2NC(=O)c2ccc(F)cc2F)C1	none (no result: DAX1 inh-2)
C[C@@H]1COc2cccc(N3CCCC3)c2S(=O)(=O)N1	none (no result: DAX1 inh-2)
O=C(c1ccccc1OCc1ccccc1)N(Cc1ccccn1)CC1CCCO1 (stereo unspecified)	none (no result: DAX1 inh-2)
Cc1cc(Nc2cc(Cl)cc(Cl)c2)cc(=O)n1-c1cc(Cl)cc(Cl)c1	none (no result: DAX1 inh-2)
O=C(NCc1cccs1)C1CCN(S(=O)(=O)c2cccc3cccnc23)CC1	DAX1 inh-2 4.3
O=C1[C@H](c2ccccc2)[C@@H](c2ccncc2)N1c1ccncc1	none (no result: DAX1 inh-2)
Cc1cc(C)nc(S/C=C/C(=O)c2ccccc2F)n1	DAX1 inh-2 6.2
COc1ccccc1C(=O)Nc1sc2c(c1C(N)=O)CCCC2	ssDAF12 agonist 0.9
O=C(Nc1ccc2c(c1)CCC2)C1CCCN(c2ncccn2)C1 (stereo unspecified)	hgDAF-12 ag 11
CC(C)Cc1nnc(NC(=O)c2cc3c(s2)CCC3)s1	none
CN(C)S(=O)(=O)c1ccc(Cl)c(NC(=O)COc2ccccc2[N+](=O)[O-])c1	ssDAF12 agonist 0.9
C[C@H]1CN(S(=O)(=O)C(C)(C)C)[C@@H](CCO)/C1=C\CCO	none (no result: DAX1 inh-2)
NC(=O)c1c(NC(=O)c2ccc([N+](=O)[O-])o2)sc2c1CCCC2	ssDAF12 agonist 2.0
O=C(C1CC(Cl)CN1S(=O)(=O)c1ccc(Cl)cc1)N1CCOCC1 (stereo unspecified)	none
Cc1ccc(S(=O)(=O)N(CC(=O)NC2CCC(C)CC2)c2cc(C)cc(C)c2)cc1 (stereo unspecified)	none (no result: DAX1 inh-2)
O=C(Nc1ccc2c(c1)OCCO2)c1cncc(Br)c1	hgDAF-12 ag 11
COc1ccc(-n2c(Cc3cccs3)nnc2SCC(=O)Nc2cccc3ccccc23)cc1	none (no result: DAX1 inh-2)

Compound activity (PubChem)
